From PubChem BioAssay (NCATS)
Records with an inconclusive call do not appear. Where a call stands in place of a potency, no number is given. The source made the active and inactive calls. Unless noted, calls follow the shape of the dose curve; as a rule, active = well fitted curve in the direction sought with a large enough effect; inconclusive = small, poorly fitted or top-dose-only effect, or another doubt; inactive = no such curve, though single readings can be large; an effect the other way counts as inactive or inconclusive.

How the values were obtained:
[1] = target: Tumor susceptibility gene 101 protein (Homo sapiens) (UniProt Q99816); assay: qHTS Assay for Iinhibitors of HIV-1 Budding by Blocking the Interaction of PTAP/TSG101: Hit Validation (AID 651600); also: nearly all actives have a fitted effect of over 70% in size
In short: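 Displacement of a FITC-labeled PTAP-motif peptide (50 nM) from the Tsg101 binding domain (10 uM) was monitored by fluorescence polarization after a 20 min room-temperature incubation.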

[2] = tested on: Zika virus NS2B-NS3 protease; assay: Primary screen GU AMC qHTS for Zika virus inhibitors (AID 1347154); also: potency is read from the fitted curve at half-maximal effect; nearly all actives have a fitted effect of over 70% in size
In short: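 Unlinked Zika NS2B hydrophilic domain/NS3 protease domain noncovalent complex (25 nM final) in 10 mM Tris-HCl pH 8.0, 0.01% Tween 20, with AMC peptide substrate. Fluorescence (ex 340, em 450 nm) change over 15 min, room temperature; percent inhibition fitted to 4-parameter Hill equation.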

[3] = target: Cytochrome P450 2C9 (Homo sapiens) (UniProt P11712); assay: Cytochrome P450 family 2 subfamily C member 9 (CYP2C9) small molecule antagonists: luciferase biochemical (cell-free) qHTS assay (AID 1645842; active = well fitted curve in the direction sought with a large enough effect in the repeat runs; an effect the other way counts as inactive or inconclusive; also: series mostly up to about 57 µM; nearly all actives have a fitted effect of over 55% in size)
In short: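 P450-Glo CYP2C9 system: proluciferin substrate with enzyme in mix containing 0.4% BSA, 10 min at room temperature, then NADPH regeneration solution added and incubated 1 h at 37C. Detection reagent stopped reaction; luminescence read after 20 min as RLU.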

[4] = target: Rap guanine nucleotide exchange factor 3 (Homo sapiens) (UniProt O95398); assay: Confirmatory qHTS for antagonist of cAMP-regulated guanine nucleotide exchange factor 3 (EPAC1) (AID 1645880); also: nearly all actives have a fitted effect of over 55% in size
In short: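 Released BODIPY-GDP fluoresces less than Rap1-bound BODIPY-GDP; the signal is followed at 480/540 nm at 5-min intervals over 30 min, after 5 min at room temperature. Reactions contain 100 nM EPAC1, 250 nM RAP1B-BODIPY-GDP and 50 uM GDP; results are normalized to ATA and DMSO.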

[5] = target: Rap guanine nucleotide exchange factor 3 (Homo sapiens) (UniProt O95398); assay: Confirmatory qHTS for agonist of cAMP-regulated guanine nucleotide exchange factor 3 (EPAC1) (AID 1645881);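 also: EPAC1 catalysed release of BODIPY-GDP from Rap1B seen as fluorescence loss; nearly all actives have a fitted effect of over 75% in size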
[6] = target: Rap guanine nucleotide exchange factor 4 (Homo sapiens) (UniProt Q8WZA2); assay: Confirmatory qHTS for agonist of cAMP-regulated guanine nucleotide exchange factor 4 (EPAC2) (AID 1645884);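 also: nucleotide exchange releases bodipy-GDP from Rap1 and this lowers its fluorescence; nearly all actives have a fitted effect of over 65% in size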
[7] = target: Rap guanine nucleotide exchange factor 4 (Homo sapiens) (UniProt Q8WZA2); assay: Confirmatory qHTS for antagonist of cAMP-regulated guanine nucleotide exchange factor 4 (EPAC2) (AID 1645885); also: nearly all actives have a fitted effect of over 25% in size
[8] = target: Rap guanine nucleotide exchange factor 3 (Homo sapiens) (UniProt O95398); assay: Counterscreen qHTS for antagonist of cAMP-regulated guanine nucleotide exchange factor 3 (EPAC1) (AID 1645888)
In short: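 Measured: fluorescence of BODIPY-GDP bound to Rap1B, which falls as exchange proceeds. Conditions include 50 uM competing GDP, 5 and 30 min reads, and a later cAMP challenge for antagonist detection.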

Sequence of Rap guanine nucleotide exchange factor 3 (Homo sapiens) (O95398 whole entry, looked up): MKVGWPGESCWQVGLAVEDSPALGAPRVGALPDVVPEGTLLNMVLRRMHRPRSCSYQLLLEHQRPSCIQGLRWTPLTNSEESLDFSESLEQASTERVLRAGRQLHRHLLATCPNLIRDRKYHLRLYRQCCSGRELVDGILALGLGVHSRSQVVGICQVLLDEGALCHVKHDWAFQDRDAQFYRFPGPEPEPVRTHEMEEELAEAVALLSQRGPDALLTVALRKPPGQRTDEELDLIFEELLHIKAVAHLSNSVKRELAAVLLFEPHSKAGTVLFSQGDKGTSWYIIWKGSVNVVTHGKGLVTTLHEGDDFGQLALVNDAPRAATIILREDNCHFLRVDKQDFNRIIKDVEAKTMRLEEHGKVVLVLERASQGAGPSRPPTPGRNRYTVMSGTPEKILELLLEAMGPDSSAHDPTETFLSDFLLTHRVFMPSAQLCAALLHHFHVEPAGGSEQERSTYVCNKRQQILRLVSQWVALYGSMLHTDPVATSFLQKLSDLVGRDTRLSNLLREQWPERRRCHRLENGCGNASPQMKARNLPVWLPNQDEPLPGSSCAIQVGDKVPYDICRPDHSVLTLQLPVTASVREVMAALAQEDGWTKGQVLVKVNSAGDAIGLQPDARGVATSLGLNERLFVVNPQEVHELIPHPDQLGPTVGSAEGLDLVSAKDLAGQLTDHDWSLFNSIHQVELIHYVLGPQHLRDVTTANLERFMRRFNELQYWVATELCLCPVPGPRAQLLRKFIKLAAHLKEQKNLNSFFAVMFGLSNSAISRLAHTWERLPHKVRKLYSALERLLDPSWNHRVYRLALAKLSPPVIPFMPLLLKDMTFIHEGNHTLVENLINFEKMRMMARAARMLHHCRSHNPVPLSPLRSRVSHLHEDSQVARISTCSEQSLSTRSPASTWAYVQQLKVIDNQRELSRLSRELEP
Sequence of Rap guanine nucleotide exchange factor 4 (Homo sapiens) (Q8WZA2 whole entry, looked up): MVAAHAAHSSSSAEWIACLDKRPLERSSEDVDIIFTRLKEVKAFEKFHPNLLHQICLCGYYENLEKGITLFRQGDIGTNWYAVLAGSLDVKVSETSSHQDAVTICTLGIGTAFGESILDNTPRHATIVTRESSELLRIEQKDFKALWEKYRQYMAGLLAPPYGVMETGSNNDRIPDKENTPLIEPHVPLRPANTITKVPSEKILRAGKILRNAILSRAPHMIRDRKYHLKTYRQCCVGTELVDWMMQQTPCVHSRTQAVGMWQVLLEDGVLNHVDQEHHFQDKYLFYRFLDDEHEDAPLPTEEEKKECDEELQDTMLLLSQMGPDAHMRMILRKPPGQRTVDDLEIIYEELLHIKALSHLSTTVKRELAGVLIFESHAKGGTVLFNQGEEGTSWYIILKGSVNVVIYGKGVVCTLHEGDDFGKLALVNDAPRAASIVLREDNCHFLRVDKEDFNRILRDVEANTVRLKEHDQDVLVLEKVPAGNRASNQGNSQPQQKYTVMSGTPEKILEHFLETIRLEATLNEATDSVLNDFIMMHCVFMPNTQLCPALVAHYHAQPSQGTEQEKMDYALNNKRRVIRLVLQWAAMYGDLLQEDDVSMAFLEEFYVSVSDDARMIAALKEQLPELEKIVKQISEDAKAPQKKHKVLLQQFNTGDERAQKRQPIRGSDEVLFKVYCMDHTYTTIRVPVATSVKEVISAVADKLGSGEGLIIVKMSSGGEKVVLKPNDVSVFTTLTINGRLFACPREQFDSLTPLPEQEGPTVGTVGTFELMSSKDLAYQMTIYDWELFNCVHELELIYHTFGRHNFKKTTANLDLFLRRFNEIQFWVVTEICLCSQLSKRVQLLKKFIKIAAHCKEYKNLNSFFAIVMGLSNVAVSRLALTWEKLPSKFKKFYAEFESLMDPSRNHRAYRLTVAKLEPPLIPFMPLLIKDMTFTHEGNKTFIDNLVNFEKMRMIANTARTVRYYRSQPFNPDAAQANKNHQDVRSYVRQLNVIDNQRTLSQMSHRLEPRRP
Sequence of Cytochrome P450 2C9 (Homo sapiens) (P11712 whole entry, looked up): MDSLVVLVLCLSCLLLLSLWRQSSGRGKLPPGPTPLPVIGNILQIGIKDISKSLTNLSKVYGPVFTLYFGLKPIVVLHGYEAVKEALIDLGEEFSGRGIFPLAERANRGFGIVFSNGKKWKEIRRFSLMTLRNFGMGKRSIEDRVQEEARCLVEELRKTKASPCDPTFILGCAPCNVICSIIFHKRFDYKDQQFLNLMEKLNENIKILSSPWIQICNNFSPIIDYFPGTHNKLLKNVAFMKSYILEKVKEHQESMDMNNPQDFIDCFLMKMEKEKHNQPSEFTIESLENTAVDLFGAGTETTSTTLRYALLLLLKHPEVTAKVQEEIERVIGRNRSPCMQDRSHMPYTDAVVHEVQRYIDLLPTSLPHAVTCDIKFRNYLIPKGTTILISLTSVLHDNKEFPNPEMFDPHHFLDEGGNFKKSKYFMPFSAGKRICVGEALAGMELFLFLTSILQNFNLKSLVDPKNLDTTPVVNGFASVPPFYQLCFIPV
Sequence of Tumor susceptibility gene 101 protein (Homo sapiens) (Q99816 whole entry, looked up, the tested form may be a part): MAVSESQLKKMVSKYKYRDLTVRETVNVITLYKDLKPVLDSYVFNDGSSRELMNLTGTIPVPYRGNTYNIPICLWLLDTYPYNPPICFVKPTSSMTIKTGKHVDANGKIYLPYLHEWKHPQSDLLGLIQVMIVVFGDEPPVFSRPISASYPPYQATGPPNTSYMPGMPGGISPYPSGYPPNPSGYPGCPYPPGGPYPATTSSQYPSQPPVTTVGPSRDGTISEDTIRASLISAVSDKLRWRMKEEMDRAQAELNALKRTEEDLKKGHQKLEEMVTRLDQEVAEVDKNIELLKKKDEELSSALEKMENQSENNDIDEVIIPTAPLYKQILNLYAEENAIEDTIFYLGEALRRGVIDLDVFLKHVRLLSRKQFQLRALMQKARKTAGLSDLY

CCOC(=O)c1ccc(NC(=O)CSc2nc(-c3cccs3)cc(C(F)(F)F)c2C#N)cc1
outcome [1]: inactive

CCOC(=O)O[C@H](C)OC(=O)C1N2C(=O)[C@H](NC(=O)[C@H](N)c3ccccc3)C2SC1(C)C (stereo partly drawn)
Potency [2]: 26.7 µM (active)

Cc1ccc(-c2nnc(Nc3ccccc3)c3ccccc23)cc1S(=O)(=O)NCc1nc2ccccc2[nH]1
Potency [3]: inactive

CCOC(=O)c1ccc(NC(=O)CSc2nc(-c3ccc(OC)cc3)cc(C(F)(F)F)c2C#N)cc1
Potency [4]: inactive | outcome [5]: inactive | outcome [6]: inactive | Potency [7]: inactive | outcome [8]: inactive
